# According to PubChem BioAssay AID2716 (Broad Institute, 2010):
# Out of some 320,000 compounds screened, about 3,300 (1%) were called active. This excerpt belongs to a sample that is enriched for actives. Unmarked numbers belong to inactive results.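 How the source made its calls: active means every valid replicate shows activation above 250% relative to neutral control wells; inactive means the rest, any valid replicate at or below 250%.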
# Assay: yeast Mot1-301 growth rescue at high temperature, primary screen, SUMOylation pathway inhibitor project, S. cerevisiae, ATP luminescence, 38.5C (AID 2716)
# Details: S. cerevisiae Mot1-301 growth rescue, at 18.8 µM, hits give high values
row,SMILES,growth rescue
1,COc1ccc(-n2c(O)c(C(C)=Nc3ccc4c(c3)CCC4)c(=O)[nH]c2=O)cc1,-1.78%
2,CCOP(=O)(OCC)C(O)c1ccc(OC)cc1OC (stereo not given),-5.29%
3,c1ccc(CCN2CCC3(CC2)OCCO3)cc1,313% (active)
4,CC(=NCc1ccc2c(c1)OCO2)c1c(O)[nH]c(=O)[nH]c1=O,-26.7%
5,O=C(Nc1cccc2ccccc12)N1CCC2(CC1)OCCO2,2.67%
6,Cc1ccc(-n2c(-c3ccc([N+](=O)[O-])cc3)nc3ccccc3c2=O)cc1,30.7%
7,CCCC(C)n1[nH]c(=O)c2c1NC(=O)CSC2c1ccc(OC)c(OC)c1 (stereo not given),-11.2%
8,O=C(c1ccccc1[N+](=O)[O-])N1CCC2(CC1)OCCO2,-11.1%
9,COc1ccccc1OC(=O)c1ccc(C)c(S(=O)(=O)N2CCOCC2)c1,-7.94%
10,O=c1c2ccccc2nc(-c2ccccc2)n1-c1ccccn1,-8.46%
11,COc1ccccc1-n1c(O)c(C=NC2CC2)c(=O)[nH]c1=O,-17.5%
12,C[C@@]1([C@@H](NP(=O)(c2ccccc2)c2ccccc2)c2ccccc2)C[C@H]1CCO,28.7%
13,COc1ccc(N=Cc2c(O)n(C)c(=O)[nH]c2=O)cc1,842% (active)
14,COc1ccc(-n2c(-c3ccccc3)nc3ccccc3c2=O)cc1,524% (active)
15,CC(Cc1ccccc1)NCCC(c1ccccc1)c1ccccc1 (stereo not given),-27.1%
